{"source": "PubChem BioAssay (NCATS)", "note": "Records with an inconclusive call do not appear. A number with no mark means an inactive call. Calls of active or inactive are those of the source. The call rests on the fitted dose curve; in most records, active means well fitted inhibition curve with a large enough effect in the repeat runs; inconclusive means weak or mixed curves; inactive means flat fitted curve, though single readings scatter. On the % scale 0 is the no-effect control and ±100 the full control effect; potency means the concentration at half of the fitted maximal effect."}
{"target": "Cytochrome P450 2D6 (Homo sapiens) (UniProt P10635)", "sequence (P10635 whole entry, looked up)": "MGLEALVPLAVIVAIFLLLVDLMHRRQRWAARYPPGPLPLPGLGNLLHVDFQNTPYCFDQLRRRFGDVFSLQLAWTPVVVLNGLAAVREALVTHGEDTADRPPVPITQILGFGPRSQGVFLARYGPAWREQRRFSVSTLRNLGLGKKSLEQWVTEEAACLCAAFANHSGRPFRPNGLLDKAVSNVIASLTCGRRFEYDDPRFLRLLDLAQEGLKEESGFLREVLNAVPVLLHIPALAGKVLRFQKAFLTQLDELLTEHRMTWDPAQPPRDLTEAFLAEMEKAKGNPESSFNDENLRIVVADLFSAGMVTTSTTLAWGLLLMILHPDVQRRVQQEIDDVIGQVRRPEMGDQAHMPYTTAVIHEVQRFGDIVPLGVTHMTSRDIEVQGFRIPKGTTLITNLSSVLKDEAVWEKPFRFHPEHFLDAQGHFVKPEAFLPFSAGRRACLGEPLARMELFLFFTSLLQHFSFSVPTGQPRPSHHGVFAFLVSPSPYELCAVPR", "assay": "Cytochrome P450 family 2 subfamily D member 6 (CYP2D6) small molecule antagonists: luciferase biochemical (cell-free) qHTS assay (AID 1645840); further: nearly all actives have a fitted effect of over 55% in size", "conditions": "P450-Glo CYP2D6 enzyme, luciferin luminescence, 1 h; series mostly up to 57.4 µM; activity change, negative = inhibition: at the top concentration", "procedure,_shortened": "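P450-Glo CYP2D6 system: proluciferin substrate converted by enzyme to luciferin, read by luminescence proportional to activity. Enzyme-substrate mix with compound 10 min at room temperature, then NADPH regeneration 1 h before detection reagent.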", "units": {"activity change, negative = inhibition": "%"}}
{"smiles": "CCc1ccc(-n2c(SCc3ccccc3Cl)nc3[nH]ncc3c2=O)cc1", "Potency": "15.1 µM (active)"}
{"smiles": "COc1ccc(Cn2ccnc2SCC(=O)Nc2nc3ccccc3s2)cc1", "Potency": "9.52 µM (active)"}
{"smiles": "CCc1ccc(S(=O)(=O)NCc2ccc3c(c2)CCN3C(=O)c2ccc(C)cc2)cc1", "Potency": "5.35 µM (active)"}
{"smiles": "CCOc1ccc(C(NC(=O)c2cc(OC)c(OC)c(OC)c2)c2cc(Cl)c3cccnc3c2O)cc1", "note": "(centres undefined)", "activity change, negative = inhibition": 6.6}
{"smiles": "COc1ccc(-c2n[nH]c3c2cnc2cc(OC)c(OC)cc23)cc1", "activity change, negative = inhibition": -0.675}
{"smiles": "Cc1cc(Cl)ccc1NC(=O)CCCn1nc(C)c2c(C)n(-c3ccccc3)nc2c1=O", "activity change, negative = inhibition": 4.53}
{"smiles": "COc1ccc2c(c1)CCc1sc(NC(=O)c3cccc(Br)c3)nc1-2", "activity change, negative = inhibition": -5.53}
{"smiles": "CCOc1ccccc1CNC(=O)C1CCN(S(=O)(=O)c2c(C)noc2/C=C/c2ccccc2F)CC1", "activity change, negative = inhibition": -2.65}
{"smiles": "NC(=O)c1ccc(Cc2c(-c3cccc(-c4ccccc4)c3)[nH]n(-c3nc(C(=O)O)cs3)c2=O)cc1", "Potency": "23.9 µM (active)"}
{"smiles": "COC(=O)c1cnc(N2CCN(c3ccc(OC)cc3)CC2)c2ccccc12", "activity change, negative = inhibition": -13.6}
{"smiles": "CC1=C(C(=O)NCc2cncn2C)C(c2ccccc2Cl)N=C(Nc2nc3ccccc3o2)N1", "note": "(centres undefined)", "Potency": "9.52 µM (active)"}
{"smiles": "CC(C)OCc1cc(CN2CCN(c3cccc(C(F)(F)F)c3)CC2)c(O)c2ncccc12", "activity change, negative = inhibition": 3.97}
{"smiles": "COC(=O)c1c(SCC(=O)Nc2cc(C)cc(C)c2)[nH]c2ccccc2c1=O", "activity change, negative = inhibition": 0.124}
{"smiles": "Cc1ccc(Nc2nc3nonc3nc2Nc2cccc(C(F)(F)F)c2)cc1Cl", "Potency": "9.52 µM (active)"}
{"smiles": "COc1cc(C(c2c(C)[nH][nH]c2=O)c2c(C)[nH][nH]c2=O)ccc1OC(=O)c1ccccc1OC", "activity change, negative = inhibition": 9.69}
{"smiles": "Cc1ccc(C2=CC(c3ccccc3C)n3c(nc4ccccc43)N2)cc1", "note": "(centres undefined)", "Potency": "9.52 µM (active)"}
{"smiles": "Cc1ccc(-n2c(SCc3ccccc3F)nc3[nH]ncc3c2=O)cc1C", "Potency": "16.9 µM (active)"}
{"smiles": "COc1ccc(-n2ccn(CC(=O)Nc3ccc(C)c(C)c3)c(=O)c2=O)cc1OC", "activity change, negative = inhibition": 15.8}
{"smiles": "CCN1CCN(CCCNC(=O)c2cc3c(s2)-c2c(C)cccc2OC3)CC1", "Potency": "10.7 µM (active)"}
{"smiles": "CCC(=O)N1CCc2cc(S(=O)(=O)NC(Cc3ccccc3)C(=O)NCc3cccc(OC)c3)ccc21", "note": "(centres undefined)", "Potency": "12 µM (active)"}
{"smiles": "CCOc1ccc(NC(=O)Cn2cc(C(=O)c3cccs3)c3ccccc32)cc1", "activity change, negative = inhibition": -8.58}
{"smiles": "CCOC(=O)c1ccc(NC(=O)CCn2c(=O)c3cccn3c3cccnc32)cc1", "activity change, negative = inhibition": -2.25}
{"smiles": "CCc1ccc(-c2nc(CSCC(=O)NCc3ccc(C)cc3)c(C)o2)cc1", "Potency": "15.1 µM (active)"}
{"smiles": "COc1cccc(C(=O)NC(c2ccc(Cl)cc2)c2cc(Cl)c3cccnc3c2O)c1", "note": "(centres undefined)", "activity change, negative = inhibition": 4.15}
{"smiles": "Cc1ccc2nc3c(cc(C#N)c(=O)n3-c3nnc(SCc4ccccc4)s3)c(=O)n2c1", "activity change, negative = inhibition": 9.87}
{"smiles": "Cc1cc(-n2c(SCc3ccccc3F)nc3[nH]ncc3c2=O)ccc1Cl", "Potency": "19 µM (active)"}
{"smiles": "CCc1ccc(C2=CC(c3cccc(C)c3)n3c(nc4ccccc43)N2)cc1", "note": "(centres undefined)", "Potency": "9.52 µM (active)"}
{"smiles": "CC1(C#N)CCN(c2c(C(=O)N3CCN(S(C)(=O)=O)CC3)cnc3ccc(F)cc23)CC1", "activity change, negative = inhibition": 3.72}
{"smiles": "CC1(C#N)CCN(c2c(C(=O)N3CCN(C(=O)N4CCCC4)CC3)cnc3c(F)cc(F)cc23)CC1", "activity change, negative = inhibition": -3.28}
{"smiles": "CC(CCC(=O)O)C1CC[C@H]2C3[C@H](O)C[C@@H]4C[C@H](O)CCC4(C)[C@H]3C[C@H](O)C12C", "note": "(some centres undefined)", "activity change, negative = inhibition": -0.4}
{"smiles": "O=C(CSc1nccn1Cc1ccc(F)cc1)Nc1nc2ccccc2s1", "Potency": "10.7 µM (active)"}
{"smiles": "COc1ccc(CNC(=O)Nc2ccc3c(c2)N(C)C(=O)c2ccccc2S3)cc1OC", "Potency": "9.52 µM (active)"}
{"smiles": "COC(=O)C1=C(c2ccccc2)c2ccccc2S(=O)(=O)N1CC(=O)Nc1ccccc1Cl", "Potency": "3.79 µM (active)"}
{"smiles": "N#C/C(=C/c1ccccc1Cl)c1nc2ccccc2c(=O)[nH]1", "activity change, negative = inhibition": 9.03}
{"smiles": "COc1ccc(NC(=O)Cn2ccn(-c3ccc(C)c(C)c3)c(=O)c2=O)cc1Cl", "activity change, negative = inhibition": 11.3}
{"smiles": "Cc1ccc(S(=O)(=O)NC2CCC(C(C)(C)C)CC2)cc1", "note": "(centres undefined)", "activity change, negative = inhibition": -21.1}
{"smiles": "COC(=O)c1c(-c2ccc(Cl)cc2)noc1N1CCN(c2ccccc2OC)CC1", "activity change, negative = inhibition": 2}
{"smiles": "Cc1ccc(C)c(Nc2nc3nonc3nc2Nc2cccc(C)c2C)c1", "Potency": "10.7 µM (active)"}
{"smiles": "Cc1cccc(NC(=O)Cn2cc(C(=O)c3ccco3)c3ccccc32)c1C", "Potency": "6.01 µM (active)"}
